Cycloheximide cs = Cycloheximide Counterscreen for Small Molecule Inhibitors of Shiga Toxin | cell reporter, cycloheximide protein synthesis inhibition counterscreen | max response, % | hit rate 12% among 300,000 | AID 2314, 2010; in the data active = max response mostly above about 13%, no sharp cut-off; inactive = mostly below about 14%; note: read at 38.3 µM for the half of the compounds with a filed dose; 0% is about no effect
Pf growth 48h = Primary qHTS for delayed death inhibitors of the malarial parasite plastid, 48 hour incubation; P. falciparum luciferase growth in erythrocytes, 48 h; hit rate 5.9% among 310,000; Potency, µM (doses to about 28.7 µM), for the others: at the top dose activity change, negative = inhibition, most hits filed as inhibitors; AID 504832, 2011; note: potency is the fitted concentration of half-maximal effect; % is set by controls: 0 for no effect and ±100 for the full control effect
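Erythrocytes infected with P. falciparum carrying an integrated firefly luciferase reporter (2% hematocrit, 0.1% parasitemia final) were exposed to compounds in RPMI 1640 with 0.5% Albumax at 37 C, 5% CO2. Growth inhibition was scored as reduced luminescence.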
Pf growth 96h = Primary qHTS for delayed death inhibitors of the malarial parasite plastid, 96 hour incubation | P. falciparum luciferase reporter growth, 96 h | Potency, µM (doses to about 28.7 µM), inactives show at the highest dose activity change, negative = inhibition, actives largely listed as inhibitors | hit rate 6.9% among 320,000; note: potency is the fitted concentration of half-maximal effect; % is set by controls: 0 for no effect and ±100 for the full control effect
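Cell-based qHTS: luciferase-tagged P. falciparum in erythrocytes (2% hematocrit, 0.05% parasitemia final) incubated with compounds for 96 hours, 37 C, 5% CO2; luciferase detection reagent then added and luminescence measured.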
Shiga toxin inh = A qHTS for Small Molecule Inhibitors of Shiga Toxin | Vero cells, Shiga toxin protein synthesis inhibition reporter | inhibition, % at 38.7 µM | hit rate 9.2% among 290,000 | AID 2315, 2010; in the data active = inhibition mostly above about 28%, no sharp cut-off; inactive = mostly below about 43%; note: 0% is about no effect
NS1 inh = qHTS Assay for Inhibitors of Influenza NS1 Protein Function; Potency, µM (highest dose often 46.1 µM), for the others: top-dose activity, positive = more growth; AID 2326, 2010; hit rate 0.4% among 270,000; calls by dose curve; note: potency is the fitted concentration of half-maximal effect; actives are rising curves; nearly all actives have a fitted effect of over 50% in size
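S. cerevisiae expressing influenza A NS1, grown in glucose, washed, then diluted 1:100 into pH 6.0 -URA galactose medium with 23 nl compound. Growth recovery read as OD600; NS1-free strain serves as control.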
Giardia FBPA inh = qHTS Assay for Inhibitors of Fructose-1,6-bisphosphate Aldolase from Giardia Lamblia; purified Giardia FBPA; Potency, µM (doses to about 59.6 µM), inactives show at the top dose activity, negative = inhibition, actives largely listed as inhibitors; AID 2451, 2010; hit rate 0.71% among 290,000; A8B2U2; note: potency is the fitted concentration of half-maximal effect; % is set by controls: 0 for no effect and ±100 for the full control effect; nearly all actives have a fitted effect of over 55% in size
Target sequence (A8B2U2 whole entry, looked up): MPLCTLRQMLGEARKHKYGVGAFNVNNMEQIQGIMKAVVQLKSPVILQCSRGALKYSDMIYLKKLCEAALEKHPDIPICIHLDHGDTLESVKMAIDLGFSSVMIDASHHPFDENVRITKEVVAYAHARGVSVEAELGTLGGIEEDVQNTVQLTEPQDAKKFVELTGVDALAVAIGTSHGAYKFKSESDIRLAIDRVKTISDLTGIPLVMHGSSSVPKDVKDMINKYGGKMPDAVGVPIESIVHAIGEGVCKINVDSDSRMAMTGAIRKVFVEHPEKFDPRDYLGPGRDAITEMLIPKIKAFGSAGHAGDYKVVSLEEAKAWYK
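Giardia FBPA (40 nM reagent) was preincubated 10 min at RT with compound (up to 57.5 uM final), then substrate plus GAPDH/TPI/NAD/arsenate coupling system with diaphorase/resazurin was added; resorufin fluorescence (525/598 nm) was read after 20 min.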
* = called active by the depositor; i = inactive; ? = inconclusive; nt = no result given. Only some compounds are listed: those with a hit (about 21% of all), similar ones and a draw of the others. Unless noted, calls come from the whole dose curve; as a rule, active = well fitted curve in the direction sought with a large enough effect; inconclusive = small, poorly fitted or top-dose-only effect, or another doubt; inactive = no such curve, though single readings can be large; an effect the other way counts as inactive or inconclusive.

SMILES	Cycloheximide cs	Pf growth 48h	Pf growth 96h	Shiga toxin inh	NS1 inh	Giardia FBPA inh
CCN(CC)S(=O)(=O)c1ccc(N=Nc2c(C)[nH]n(C(N)=S)c2=O)cc1	40.5*	-20.7%	2.3%	72.6*	-3.9%	?
O=C(/C=C/c1ccc2c(c1)OCO2)Nc1nc(-c2ccccc2)cs1	2.1	?	?	38.8	-3.9%	-9.9%
CCOc1cc(/C=N/NC(=O)c2cc(C)[nH]n2)ccc1OC(=O)c1ccc([N+](=O)[O-])cc1	7.0	1.3%	99.5%	15.9	0.1%	nt
COc1ccc(/C=N/N=C2\SC(CC(=O)O)C(=O)N2c2ccccc2)cc1 (stereo not given)	1.2	9.8%	1.65µM*	6.2	11.9%	7.6%
Cc1cccc(NC(=O)CSc2nc3c([nH]c4ccccc43)c(=O)n2C)c1	-0.9	19.3%	?	17.9	7.6%	5.1%
CCC(CC)C(=O)N1CCCC(c2nc(-c3cccs3)no2)C1 (stereo not given)	17.0	24.3%	nt	61.0*	5.1%	3.1%
CC(=O)N1CCN(C(=O)c2ccc(C(=O)c3ccccc3)cc2)CC1	1.1	16.8%	30.3%	-1.1	-0.2%	3.3%
CC(C)(C)OC(=O)N1C=CCC1CN1C(=O)COCC1=O (stereo not given)	10.1	nt	nt	17.3	nt	4.6%
CCn1c(SCC(=O)NC2CCCCC2)nnc1-c1ccco1	-5.9	18.1%	32.1%	-5.2	8.3%	10.9%
CC[C@@H](C)[C@@H](O)[C@H](C)C(=O)[C@H](C)/C=C(\C)C[C@H](C)[C@@H]1OC(=O)[C@H]1CC	4.3	nt	nt	-16.9	nt	6.4%
Cc1cc(NC(=O)CSc2nnc3ccc(-c4ccc(F)cc4)nn23)no1	nt	-32.1%	-2.5%	nt	nt	nt
O=C(CSc1nc2ccccc2c(=O)n1-c1ccccc1)N1CCC1	-5.4	?	?	-19.6	nt	1.7%
CCCCCCn1c(COc2ccccc2F)nnc1SCC(=O)N1c2ccccc2NC(=O)C1(C)C	-2.4	13.1µM*	8.28µM*	-28.5	?	-6.8%
CC(C)C(NC(=O)c1c(F)cccc1F)C(=O)N1CCN(c2ccccc2F)CC1 (stereo not given)	11.2	-29.0%	-29.1%	-12.2	-2.2%	nt
Cc1c(NC(=O)CSc2nc3ccccc3c(=O)n2C(C)C)c(=O)n(-c2ccccc2)n1C	nt	?	-19.2%	nt	nt	nt
Cc1ccc(CNC(=O)CCS(=O)(=O)Cc2ccc(C)cc2)cc1	-5.5	-18.4%	17.3%	-10.6	?	-10.0%
CCc1ccc(NC(=O)CSc2nc(=O)n(CCCN3CCOCC3)c3c2CCCC3)cc1	nt	9.28µM*	?	nt	nt	nt
Cc1cc(S(=O)(=O)N2CCOCC2)ccc1OCC(=O)Nc1ccc(Br)cc1F	-4.4	15.7%	?	-5.2	-0.2%	4.2%
CCOC(=O)N1CCC(NC(=O)C2CCCCN2S(=O)(=O)c2ccc(F)cc2)CC1 (stereo not given)	-3.6	nt	1.04µM*	2.1	?	1.3%
CS(=O)(=O)CCC(C(=O)Nc1ccc2c(c1)OCO2)N1Cc2ccccc2C1=O (stereo not given)	20.1*	35.8%	-20.1%	23.1	1.4%	5.3%
CCC(C)(Oc1ccc(C2(c3ccc(OC(C)(CC)C(=O)O)cc3)CCCCC2)cc1)C(=O)O (stereo not given)	nt	0.8%	?	nt	nt	nt
Oc1c(Cl)cc(CN2CCOCC2)c2cccnc12	nt	4.65µM*	5.86µM*	nt	nt	nt
FC(F)(F)c1cc(CN2CC3(CCNCC3)C2)cc(C(F)(F)F)c1	nt	nt	nt	nt	nt	3.4%
CC(CS(=O)(=O)c1ccccc1[N+](=O)[O-])N1CCOCC1 (stereo not given)	11.7	11.7µM*	18.7%	-6.6	nt	3.7%
CC(=O)Oc1ccc(C(=C2CCCCC2)c2ccc(OC(C)=O)cc2)cc1	-3.5	-6.7%	-34.0%	-4.6	nt	-0.4%
SMILES	Cycloheximide cs	Pf growth 48h	Pf growth 96h	Shiga toxin inh	NS1 inh	Giardia FBPA inh
CCCOC(=O)c1ccc(N)cc1	nt	18.6%	-10.6%	nt	nt	nt
CN(C)CCCN1C(=O)C2CCc3[nH]c4ccccc4c3C2C1=O (stereo not given)	-1.7	16.6%	2.94µM*	-9.1	0.8%	-7.2%
O=C(CCCOc1ccccc1)Nc1ccccc1C(F)(F)F	14.6	-9.1%	?	-6.7	-4.9%	1.4%
Cc1cc(C)c2nc(N(CCCN(C)C)C(=O)c3ccc4c(c3)OCCO4)sc2c1	nt	10.4µM*	7.38µM*	nt	nt	nt
COC(=O)C1=C(C)N(c2ccc(OC)cc2)C(C)=C(C(=O)OC)C1c1ccc(OC)cc1	2.9	?	?	28.4	-0.5%	-2.9%
O=c1cnc2cnc(Oc3ccccc3)nc2n1Cc1cccs1	nt	nt	nt	nt	nt	5.6%
O=C(NCCc1c[nH]c2ccccc12)/C(=C/c1ccco1)NC(=O)c1ccco1	-0.8	-1.5%	0.294µM*	-6.2	0.6%	2.0%
Cc1ccc(NC(=O)/C(C#N)=C/c2cccs2)c(C)c1	50.0*	-1.7%	-16.6%	100.8*	3.7%	0.3%
Oc1ccc(CN2CCN(Cc3ccccc3)CC2)c2cccnc12	-5.5	7.0%	nt	-15.0	-1.8%	8.8%
OC(CNCC1COc2ccccc2O1)COc1ccccc1F (stereo not given)	0.2	15.9%	3.7%	-9.7	-15.1%	-0.5%
C=CCOc1ccccc1/C=N/NC(=O)Cc1ccc(C)cc1	8.7	-0.3%	1.3%	6.2	-31.9%	2.9%
COc1cc(/C=N/NC(N)=O)ccc1OC(=O)c1ccco1	0.4	-6.5%	10.1%	-15.4	nt	4.6%
CC1(C)CC(=O)C=C(NC2CCCCCC2)C1	-2.3	?	11.7µM*	11.1	3.8%	3.7%
Cn1ccnc1SCc1cn2ccccc2n1	29.9*	151.4%	147.2%	82.3*	1.6%	-7.1%
O=C1ON=C(c2ccccc2)/C1=C/c1ccc(-c2ccccc2[N+](=O)[O-])o1	-2.4	?	8.28µM*	26.5	-0.9%	-24.7%
CCc1ccc(NC(=O)CSc2nncn2-c2cccnc2)cc1	32.1*	55.7%	41.8%	150.9*	-10.9%	3.5%
NC(=O)c1ccsc1NC(=O)c1ccc(S(=O)(=O)N2CCCC2)cc1	33.2*	92.2%	11.1%	139.2*	nt	0.5%
CSc1nsc(/C=C/Nc2cccc(Cl)c2)c1C#N	1.0	?	?	29.6	15.3%	-22.7%
Cc1cc(=O)oc(C)c1C(=O)NC1CCCCCCC1	-4.4	?	1.0%	-4.6	nt	-1.6%
C/C=C(\CS(=O)(=O)c1ccccc1)S(=O)(=O)c1ccccc1	14.5*	?	23.1%	44.1*	0.4%	-0.7%
Cc1ccccc1NC(=O)CSc1ccncc1	13.9*	10.2%	3.0%	26.0	0.5%	-5.0%
O=C(NCc1ccccn1)c1cccc(NS(=O)(=O)c2ccc(Br)cc2)c1	nt	4.8%	6.3%	nt	nt	nt
O=S(=O)(c1ccc2c(c1)OCCO2)N1CCN(S(=O)(=O)c2cc(F)c(Br)cc2F)CC1	-9.1	nt	nt	-5.7	nt	nt
COc1ccc(-c2cn3ccc4ccccc4c3n2)cc1	37.0*	i	150.2%	63.8*	3.2%	-7.1%
Oc1nc(Nc2cccc(Cl)c2)sc1/C=C1\C=Nc2ccccc21	-2.1	-11.3%	?	-5.2	3.7%	-0.8%

From PubChem
